Bioassay records from PubChem BioAssay.
MCF10A rereplic – A quantitative high throughput screen for small molecules that induce DNA re-replication in MCF 10a normal breast cells | MCF 10A DNA re-replication, Hoechst nuclear intensity, 48 h | 350,000 compounds, 2.9% hits | Potency, µM (highest dose often 46.1 µM), inactives show at the top dose activity, positive = re-replication, hits mostly activators; also: % of control where 0% means no effect; nearly all actives have a fitted effect of over 50% in size
HT1080-NT tox – qHTS for induction of synthetic lethality in tumor cells producing 2HG: qHTS for the HT-1080-NT fibrosarcoma cell line. HT-1080-NT fibrosarcoma viability, CellTiter-Glo ATP luminescence, 48 h. Potency, µM (doses to about 46.1 µM), for the others: at the highest dose activity, negative = less viability, most hits filed as cytotoxic. 360,000 compounds, 1.6% hits;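 also: NT is the 2HG producing partner of a matched IDH1 knockdown line; 0% = DMSO-treated cells and -100% = media-only wells without cells; nearly all actives have a fitted effect of over 55% in size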
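Toxicity toward the 2HG-producing NT line was scored as %Activity, normalised to DMSO and no-cell wells, from CellTiter-Glo luminescence after 48 hours' treatment.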
SW480 rereplic – A quantitative high throughput screen for small molecules that induce DNA re-replication in SW480 colon adenocarcinoma cells; Potency, µM (titrated, usually from 46.1 µM), without a hit: at the top dose re-replication activation, most hits filed as activators; SW480 DNA re-replication, Hoechst DNA content imaging, 48 h; AID 624297, 2012; 340,000 compounds, 1.8% hits; also: % of control where 0% means no effect; nearly all actives have a fitted effect of over 55% in size
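Cells (250 per well) received 23 nL compound or DMSO by pin tool and were kept 48 hr at 37 C, 5% CO2. Nuclei were then stained with Hoechst for 40 min and scanned for DNA content.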
HT1080 IDH1KD tx – qHTS for induction of synthetic lethality in tumor cells producing 2HG: qHTS for the HT-1080-IDH1KD cell line; HT-1080 IDH1 knockdown viability, ATP luminescence, 48 h; Potency, µM (top dose mostly 46.1 µM), for the others: at the highest dose activity, negative = toxicity, actives largely listed as cytotoxic; 360,000 compounds, 2% hits; AID 686971, 2013;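 also: 0% = DMSO wells and -100% = cell-free medium wells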
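HT-1080-IDH1KD cells (IDH1 knocked down), 750/well in RPMI with 5% FBS, treated with compound 48 h at 37 degrees C. Viability by CellTiter-Glo luminescence, normalised to DMSO and no-cell wells; concentration-response curves classed.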
KB-V1 cytotox – qHTS assay for MDR1-selective chemotherapeutics: Primary screen using the drug-selected MDR subline cells KB-V1; AID 1347076, 2019; 400,000 compounds, 3.4% hits; Potency, µM (series often up to 46.1 µM), most hits filed as cytotoxic; KB-V1 MDR cells viability, CellTiter-Glo, 72 h; also: % is scaled to controls: 0 for no effect and ±100 for the full control effect; nearly all actives have a fitted effect of over 60% in size
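Drug-selected KB-V1 cells, grown in DMEM lacking phenol red with 10% FBS, receive compound titrations; after three days at 37 degrees C, surviving cell ATP is quantified by CellTiter-Glo luminescence and responses normalized and curve-fitted.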
KB-3-1 tox – qHTS assay for MDR1-selective chemotherapeutics: Primary screen using the parental adenocarcinoma cell KB-3-1; KB-3-1 viability, CellTiter-Glo ATP luminescence, 72 h; Potency, µM (series often up to 46.1 µM), usual class: cytotoxic; 400,000 compounds, 1.4% hits; also: % is scaled to controls: 0 for no effect and ±100 for the full control effect; nearly all actives have a fitted effect of over 60% in size
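Viability of parental KB-3-1 cells, measured by CellTiter-Glo luminescence, followed a 72 h incubation at 37 °C with pinned compounds in phenol-red-free DMEM containing 10% FBS.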
Active calls of the source: *; i = inactive; ? = inconclusive; / = not tested or not shown. Most compounds without a hit are left out; they make up all but 8% or so of the library. Calls follow the shape of the dose curve; as a rule, active = well fitted curve in the direction sought with a large enough effect; inconclusive = small, poorly fitted or top-dose-only effect, or another doubt; inactive = no such curve, though single readings can be large; an effect the other way counts as inactive or inconclusive. Potency is read from the fitted curve at half-maximal effect.

SMILES	MCF10A rereplic	HT1080-NT tox	SW480 rereplic	HT1080 IDH1KD tx	KB-V1 cytotox	KB-3-1 tox
O=c1c(Br)ccc(Br)cc1Br	?	3.66µM*	?	5.17µM*	i	6.51µM*
COc1ccc(/C=C/C(=O)NCCc2ccc(OC)c(OC)c2)cc1	1.2%	4.8%	1.5%	19.8%	i	i
Cc1ccc(-n2nc(C(=O)Nc3ccc(C)c(F)c3)c3c4ccccc4n(C)c3c2=O)cc1	/	/	/	/	i	i
NCCc1c(-c2ccccc2)n(-c2ccccc2)c2ccccc12	?	14.6µM*	?	20.6µM*	?	i
Cc1ccc2c(c1)N(C(=O)N1CCC(C(=O)NCc3ccco3)CC1)CC(C)O2 (stereo not given)	/	/	/	/	i	i
O=C(c1ccc(Br)cc1)N(Cc1nc2ccccc2c(=O)[nH]1)C1CCCC1	0.5%	?	?	23.1µM*	?	16.4µM*
CC(=O)Nc1cccc(OCc2cccc([N+](=O)[O-])c2)c1	2.6%	5.2%	1.7%	6.2%	13µM*	?
O=C(O)/C=C/c1cccc(B(O)O)c1	/	/	/	/	i	?
CCc1ccc(NC(=O)CSc2nc(C)c(C(=O)Nc3ccc(Cl)cc3)c(-c3ccc(OC)cc3)c2C#N)cc1	/	/	/	/	i	i
Cc1cc(C)c2nc(N3CCCC(C(=O)N4CCN(c5ncccn5)CC4)C3)sc2c1 (stereo not given)	14.6µM*	2.8%	14.4%	4.2%	10.3µM*	?
CCCOC(=O)C(=O)NNc1ccccc1	21.0%	3.66µM*	6.8%	5.17µM*	i	?
COc1ccc(-n2cc(-c3ccc(Br)cc3)[nH]c2=S)cc1	4.1%	7.7%	-0.2%	13.0%	i	i
O=C(NC1CCCCC1)c1ccccc1NC(=O)C1CC(=O)N(c2ccccc2)C1 (stereo not given)	1.7%	5.1%	-3.1%	-16.9%	i	i
O=C(CC1(O)C(=O)Nc2ccccc21)c1cccc(-n2cccc2)c1 (stereo not given)	1.46µM*	-0.6%	?	10.3%	i	i
Cc1cc2nc(-c3cccc(NC(=O)COc4ccc(C(C)C)cc4)c3)oc2cc1C	/	/	/	/	i	i
OC(c1ccccc1)c1ncc(-c2ccccc2F)[nH]1 (stereo not given)	/	-9.4%	/	-5.9%	i	i
C=CCSc1nnc(NC(=O)CSc2nc3ccccc3[nH]2)s1	0.9%	-14.7%	?	-13.4%	i	i
CC(C)c1ccc2[nH]c(O)c(N=NC(=O)c3cccc(S(=O)(=O)N4CCCCC4)c3)c2c1	-0.3%	6.4%	-1.6%	3.9%	2.31µM*	?
O=C(Nc1ccc(F)c(Cl)c1)Nc1csc2ccccc12	?	9.2µM*	11.6%	6.51µM*	11.6µM*	?
CCOC(=O)/C(=C/c1ccc(N2CCC(c3ccccc3)=N2)cc1)C(C)=O	?	6.7%	?	0.1%	i	i
C=C1NC(=O)c2cc(CN(C)c3ccc(C(=O)N[C@@H](CCC(=O)O)C(=O)O)s3)ccc2N1	19.0%	/	2.1%	/	/	/
CCn1c(-c2csc(C(C)C)c2)n[nH]c1=S	-5.3%	-0.3%	-1.9%	2.9%	20.6µM*	i
